# Measurements as given in PubChem BioAssay AID602440 (Sanford-Burnham Center for Chemical Genomics, 2012).
# Out of some 360,000 compounds screened, about 2,300 (0.64%) were called active. The entries come from a sample that favours actives as a whole. Unmarked numbers belong to inactive results. No stated cut-off is given here; in the data, active means inhibition mostly above about 40% (no sharp cut-off); inactive means mostly below about 27%.
# Molecular target: Sentrin-specific protease 8 (Homo sapiens) (UniProt Q96LD8)
# Sequence (Q96LD8 whole entry, looked up): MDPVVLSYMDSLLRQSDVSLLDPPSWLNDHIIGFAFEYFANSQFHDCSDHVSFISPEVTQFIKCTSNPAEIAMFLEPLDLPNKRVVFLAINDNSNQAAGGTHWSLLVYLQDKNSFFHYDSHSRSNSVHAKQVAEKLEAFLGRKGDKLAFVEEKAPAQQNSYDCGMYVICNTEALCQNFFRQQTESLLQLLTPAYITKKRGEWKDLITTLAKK
# Experiment: human SENP8 protease inhibitors, primary screen, biochemical, fluorescence, Nedd8 protein substrate, uHTS (AID 602440)
# Conditions: recombinant SENP8, Nedd8 substrate fluorescence; at 20 µM; stronger effect = higher value
row,SMILES,inhibition
1,COc1ccc(C2(C)NC(=O)N(CC(=O)c3ccc4c(c3)OCO4)C2=O)cc1 (stereo not drawn),-8.5%
2,Cn1c2ccccc2n2c(=O)c(=O)n(CC(=O)c3ccc(F)cc3)nc12,-7.8%
3,O=C1c2ccccc2C(=O)C1C(=O)C1CC1,37.6% (active)
4,CCOC(=O)c1sc2nc(C)nc(Nc3ccc(OC)c(OC)c3)c2c1C,-82.2%
5,C[C@H]1CN([C@@H](C)CO)C(=O)CCCn2cc(nn2)CO[C@@H]1CN(C)S(=O)(=O)c1ccc(-n2cccn2)cc1,8.3%
6,Cc1ccc(S(=O)(=O)/N=C2\C=C(NS(=O)(=O)c3ccc(C)cc3)C(=O)c3ccccc32)cc1,89.9% (active)
7,COc1ccc(-c2[nH]ncc2CN(C)Cc2cc(C)[nH]n2)c(F)c1,8.6%
8,O=[N+]([O-])c1ccc(COc2ccccc2CN2CCOCC2)cc1,-0.2%
9,CCN(CC(=O)NC(C)C)C(=O)c1cc(S(=O)(=O)N2CCCCC2)ccc1N1CCCCC1,2.8%
10,C[C@H]1CN([C@@H](C)CO)C(=O)CCCn2cc(nn2)CO[C@@H]1CN(C)S(=O)(=O)c1ccc(-c2ccccc2)cc1,12.7%
11,Cc1cccc(C)c1NC(=O)C(c1cccc2ccccc12)n1c(=O)c(-c2ccco2)nc2ccccc21 (stereo not drawn),-458%
12,O=C(CCN1CCCCC1)Nc1ccc(F)c(F)c1,19.3%
13,O=C(c1ccccc1F)N(Cc1ccccc1)Cc1ccccc1,7.7%
14,CCCCN1CC(N2CCN(Cc3cccc(C)c3)CC2)CS1(=O)=O (stereo not drawn),12.1%
15,Cc1ccc(N2C(=O)CN=C2Nc2nc(C)cc(C)n2)cc1,31.7%
16,CCOC(=O)C(C)n1cnc2c(nnn2-c2ccc(F)cc2)c1=O (stereo not drawn),6.3%
17,CCn1c2ccc(F)cc2c2nnc(SCCN3CCOCC3)nc21,11.3%
18,CCN1CCC(O)(/C=C/c2ccc(C)cc2)C(C(=O)/C=C/c2ccc(C)cc2)C1 (stereo not drawn),16.7%
19,CC1(C)Cc2cccc(OCC(N)=O)c2O1,20.9%
20,O=C(Cc1ccccc1)Nc1ccc(C(=O)Nc2ccccc2C(=O)O)cc1,-13.4%
21,CNC(=O)COc1ccc(S(=O)(=O)Nc2ccccc2)cc1,3.4%
22,COc1ccc(C(=O)NC(=S)N2CCNC(=O)C2CC(=O)OC(C)C)cc1 (stereo not drawn),-6.1%

row,SMILES,inhibition
1,CC(=O)NC(CC(=O)Nc1nccs1)c1ccccc1 (stereo not drawn),20.4%
2,O=C(CN(C(=O)CNC(=O)c1cccs1)c1cccc(F)c1)NC1CCCCC1,11.2%
3,CCn1c(C)nc2c1C(=O)c1ccccc1C2=O,53.2% (active)
4,O=C(NCc1ccccc1)C(=O)NCC1OCCN1S(=O)(=O)c1ccc(Br)cc1 (stereo not drawn),0.6%
5,CCOC(=O)c1ccc(N2C(=O)CC(N3CC(C)OC(C)C3)C2=O)cc1 (stereo not drawn),14%
6,CCCCNCCS(=O)(=O)NCc1ccccc1,61.4% (active)
7,COc1cc(NC(=O)COC(=O)c2ccc([N+](=O)[O-])s2)cc(OC)c1OC,26.8%
8,COc1cc(OC)cc(C(=O)NCC(=O)OCc2csc(-c3ccccc3)n2)c1,15.3%
9,CSCC[C@H](NC(=O)CCCn1nnc2ccccc2c1=O)C(=O)O,38.5%
10,c1coc(-c2nc3nc4ccccc4n3nc2-c2ccco2)c1,106% (active)
11,COc1ccc(CCNC(=O)CN(c2ccccc2)S(C)(=O)=O)cc1,13.5%
12,CCOc1ccc(C(=O)CCN2CCOCC2)cc1,5.4%
13,COC(=O)C1=C(C(=O)OC)[C@@H]2N(C)c3ccccc3[C@@]23C[C@@H](C(=O)OC)N(C(=O)c2ccco2)C3=N1,3.7%
14,NC1=CC(=O)C(=O)c2cccnc21,95% (active)
15,CCN=C1SC(CC(=O)Nc2ccc(C)cc2)C(=O)N1CC (stereo not drawn),40.5% (active)
16,COc1c(F)c(F)c(C(=O)O)c(Nc2ccccc2C)c1F,4.1%
17,CCOC(=O)c1ccc(N2C(=O)CC(N(C)Cc3ccccc3)C2=O)cc1 (stereo not drawn),46.8% (active)
18,CCCNC(=O)CCn1cc(-c2ccc(OC)cc2)nc1CCN,-0.4%
19,O=C1CC(Cc2ccc(Cl)cc2)C(=O)N1c1cc(Cl)ccn1 (stereo not drawn),9.6%
20,COc1ccc2c(c1)N(C)/C(=C1/SC(=S)N(NC(C)=O)C1=O)S2,1.5%
21,CCOc1ccc(C(c2c(C)[nH][nH]c2=O)c2c(C)[nH][nH]c2=O)cc1OCC,53.9% (active)
22,Cc1ccc(C2=Nc3c(ccc4ccccc34)C(c3ccncc3)=NN2)cc1,-6.5%

row,SMILES,inhibition
1,O=C(C[C@H]1C(=O)N(c2ccc(F)c(F)c2)C[C@@H]1Cc1ccccc1)Nc1ccccc1,1.6%
2,CCOC(=O)C1CCCN(C(=O)c2ccc(N(C)C)cc2)CC1 (stereo not drawn),18.8%
3,O=C(c1cccnc1)N(c1cc2sc(=O)oc2c2ccccc12)S(=O)(=O)c1ccccc1,7.7%
4,O=C(NC(=S)N1CCCCC1c1cccnc1)c1ccccc1 (stereo not drawn),46.4% (active)
5,Cc1cc(C)nc(SCc2nnc(SCC(=O)OC3CCCCC3)o2)n1,6.5%
6,CCN1C(=O)[C@H]2[C@@H](c3ccc(C(F)(F)F)cc3)N[C@]3(CCCN(Cc4ccc(Br)cc4)C3=O)[C@H]2C1=O,3.9%
7,Cc1nc2ccccc2c(=O)n1-c1ccc(NS(=O)(=O)c2ccc(F)cc2F)cc1,5.4%
8,CN(C)c1ccc(Nc2c3c4c(cccc4n(C)c2=O)C(=O)c2ccccc2-3)cc1,52.7% (active)
9,Cc1ccnc(N2CCN(C(=O)CSc3nc4ccccc4nc3N3CCCCC3)CC2)c1,-63.3%
10,CCOC(=O)c1cc(NC(=O)SCC(=O)O)c(C)nc1C,-84.4%
11,CCN(CC)C(=O)CCC(=O)Nc1ccc(C(=O)OC)cc1,51.9% (active)
12,O=S(=O)(c1ccc(-c2ccccc2)cc1)N1CCCC1,7.9%
13,Cc1ccccc1NCC(=O)N/N=C\c1ccc([N+](=O)[O-])s1,45.1% (active)
14,CCN(CC)C(=O)CC1(c2ccccc2OC)CCOC(C(C)C)C1 (stereo not drawn),4%
15,CCN(CC)S(=O)(=O)c1ccc(N2CCOCC2)c(NC(=O)C2CSC3(C)CCC(=O)N23)c1 (stereo not drawn),-11.2%
16,Cc1ccccc1C(=O)NNC(=O)CN1C(=O)c2ccccc2C1=O,21.1%
17,COc1ccc(NS(=O)(=O)c2cc(NC(=O)CC(=O)c3ccc([N+](=O)[O-])cc3)ccc2C)cc1,6.3%
18,COc1ccc(C2=NOC(C(=O)NCc3ccco3)C2)cc1OC (stereo not drawn),7.1%
19,CC1CCCC(NC(=O)c2cccc(N3CCCC3=O)c2)C1C (stereo not drawn),-12.1%
20,CCNc1nc(N)nc(Oc2ccc(OCC)nn2)n1,6.3%
21,Cc1ccc(C(=O)N/N=C\c2cc(Br)c(Br)o2)cn1,58.6% (active)
22,COc1ccc(N(CC(=O)NCCSCc2cccc(Cl)c2)S(C)(=O)=O)cc1,16.9%

row,SMILES,inhibition
1,N#Cc1cccc(NC(=O)c2cc(C3CCCCN3C(=O)CCc3ccccc3)on2)c1 (stereo not drawn),8.1%
2,Cc1ccc(S(=O)(=O)n2oc(=O)c(C3CCCCC3)c2N)cc1,7.6%
3,COc1ccc(C(=O)N2CCC(C(=O)Nc3cccc(C)c3)CC2)cc1OC,9.3%
4,Cc1sc2ccccc2c1CNC[C@H]1O[C@@H](n2ccc(=O)[nH]c2=O)[C@H](O)[C@@H]1O,50.2% (active)
5,Clc1ccc(C2=CSC3=Nc4cccc5cccc(c45)N23)cc1,70.7% (active)
6,COc1ccc2c(c1)c(=Cc1ccc(N(C)C)cc1)c1cc(-c3ccccc3)[n+](C)n12,-127%
7,Cc1ccc(NC(=O)COC(=O)CN2CCSC2=O)cc1F,14.3%
8,CN(C)S(=O)(=O)c1cc(C(=O)Nc2ccn(C)n2)c(Cl)cc1Cl,19.3%
9,COc1cc(C(F)(F)F)c(C(=O)N(C)c2ccc(Cl)cc2)cn1,-0.9%
10,CCc1ccccc1NC(=S)Nc1cc(OC)c(NC(=O)C(C)C)cc1OC,22.3%
11,COc1ccc(NC(=O)CSc2nncc(=O)n2N)cc1OC,8%
12,O=C(Nc1ccccc1C(=O)N1CCOCC1)C1CCC(=O)N1C1CCCC1 (stereo not drawn),7.7%
13,COc1ccc2[nH]c(=O)c(CN(Cc3cccnc3)S(=O)(=O)c3ccccc3F)cc2c1,-316%
14,Cc1ccc(C(=O)COC(=O)CCCC(=O)NC2CCCCC2)cc1[N+](=O)[O-],19.6%
15,CCC(C)(C)NC(=O)C(c1ccc(O)cc1)N(Cc1ccco1)C(=O)CCC(=O)Nc1ccccn1 (stereo not drawn),-20.6%
16,CCOC(=O)c1c(C)oc(C)c(C(=O)OCC)c1=O,11.2%
17,O=C(O)CN1C(=O)CC(Cc2ccccc2)C1=O (stereo not drawn),3.4%
18,Cc1ccc(S(=O)(=O)N/N=C(\c2ccccc2)C2CC2)cc1,3.3%
19,CC(=O)N1CCN(S(=O)(=O)c2cccc(C(=O)NC3CCC(C)CC3)c2)CC1 (stereo not drawn),43.9% (active)
20,CN1CCn2cnc(C(=O)NCC(=O)OC(C)(C)C)c2C1=O,14.9%
21,COc1cc(/C=C/CO)cc(OC)c1O[C@@H]1O[C@H](CO)[C@@H](O)[C@H](O)[C@H]1O,-20.9%
22,CCN(CC)C(=O)CSc1nc2ccccc2n1CC(=O)N1CCN(c2ccccc2OC)CC1,33.5%
